According to PubChem BioAssay (Tox21):
Records with an inconclusive call do not appear. Calls of active or inactive are those of the source. Unless noted, calls follow the shape of the full dose curve.

Legend:
[1] = Nuclear factor erythroid 2-related factor 2/antioxidant responsive element (Nrf2/ARE) small molecule agonists: qHTS cell viability counter screen in human keratinocytes (AID 1919968; active = well fitted curve in the direction sought with a large enough effect in the repeat runs; an effect the other way counts as inactive or inconclusive; also: nearly all actives have a fitted effect of over 55% in size)
How it was run: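 Cells of the KeratinoSens line were plated at 1,500 per well and left for 5 h before compound transfer from DMSO stocks. After a 23 h incubation (37 C, 5% CO2), CellTiter-Fluor was added. Signal was taken as fluorescence intensity 1 h later.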

[2] = Nuclear factor erythroid 2-related factor 2/antioxidant responsive element (Nrf2/ARE) small molecule agonists: luciferase reporter gene qHTS assay in human keratinocytes (AID 1919969); also: nearly all actives have a fitted effect of over 35% in size; also: potency is read from the fitted curve at half-maximal effect
[3] = target: Gonadotropin-releasing hormone receptor (Homo sapiens) (UniProt P30968); assay: Human gonadotropin-releasing hormone receptor (GnRHR) small molecule agonists, calcium flux assay in GnRHR-HEK293 cells (AID 1920063); also: nearly all actives have a fitted effect of over 35% in size
Chain of Gonadotropin-releasing hormone receptor (Homo sapiens) (P30968 whole entry, looked up): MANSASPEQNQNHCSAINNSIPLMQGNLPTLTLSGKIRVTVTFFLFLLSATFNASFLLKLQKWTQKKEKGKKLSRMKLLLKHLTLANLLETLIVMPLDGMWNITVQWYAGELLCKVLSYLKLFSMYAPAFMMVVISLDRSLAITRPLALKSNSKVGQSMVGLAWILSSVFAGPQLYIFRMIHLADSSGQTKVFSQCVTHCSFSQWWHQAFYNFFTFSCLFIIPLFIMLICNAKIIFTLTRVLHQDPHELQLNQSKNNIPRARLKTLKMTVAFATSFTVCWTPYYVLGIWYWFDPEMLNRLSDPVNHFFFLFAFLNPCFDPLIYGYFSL
How it was run: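 Compounds dissolved in DMSO are pin-transferred onto dye-loaded GnRHR-HEK293 cells, which were seeded 18 h before at 37 C/5% CO2. Calcium signal is read as fluorescence intensity at 1 s intervals for 3 min.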

[4] = target: KiSS-1 receptor (Homo sapiens) (UniProt Q969F8); assay: Human kisspeptin (KISS1R) small molecule agonists, calcium flux assay in KISS1R-HEK293 cells (AID 1920064; active = well fitted curve in the direction sought with a large enough effect in the repeat runs; an effect the other way counts as inactive or inconclusive)
Chain of KiSS-1 receptor (Homo sapiens) (Q969F8 whole entry, looked up): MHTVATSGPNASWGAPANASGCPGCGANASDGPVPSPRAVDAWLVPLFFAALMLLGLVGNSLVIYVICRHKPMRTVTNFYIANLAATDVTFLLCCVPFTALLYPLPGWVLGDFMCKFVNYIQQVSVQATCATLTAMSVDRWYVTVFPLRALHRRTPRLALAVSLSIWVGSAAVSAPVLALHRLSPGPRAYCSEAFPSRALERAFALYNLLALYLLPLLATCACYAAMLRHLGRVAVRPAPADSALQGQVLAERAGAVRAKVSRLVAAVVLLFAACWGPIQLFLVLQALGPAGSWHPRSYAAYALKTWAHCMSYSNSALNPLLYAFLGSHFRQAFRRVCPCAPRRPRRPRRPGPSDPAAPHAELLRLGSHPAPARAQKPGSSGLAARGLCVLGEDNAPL
How it was run: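 Cell line: HEK293, stable human KISS1R. Dye loading 1 h at 37 C after 18 h culture. Read: kinetic fluorescence, 480/540 nm, 3 min at 1 s intervals.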

[5] = G protein-coupled receptor (GPCR) small molecule agonists, calcium flux assay: HEK293 wild type cell line counter screen (AID 1920065)
How it was run: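 Tox21 10K compounds, 15 concentrations each in triplicate, pin-transferred in DMSO onto dye-loaded cells; kinetic read at 480/540 nm for 3 min, 1 s intervals.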

[6] = p53 small molecule agonists, cell-based qHTS assay with human liver microsomes: qHTS cell viability counter screen (AID 1963579); also: nearly all actives have a fitted effect of over 45% in size
How it was run: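 After the 460/530 nm beta-lactamase read, CellTiter-Glo was added to the same wells and luminescence measured after 30 min at room temperature, giving viability of p53RE-bla cells treated 16 h with compounds plus microsomes and NADPH.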

[7] = p53 small molecule agonists, cell-based qHTS assay with rat liver microsomes: qHTS cell viability counter screen (AID 1963580); also: nearly all actives have a fitted effect of over 45% in size
How it was run: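 Counter screen for cytotoxicity under metabolic activation: rat liver microsomes and NADPH, 0.5 mg/mL final each, added with compounds to p53RE-bla HCT-116 cells; 16 h at 37 C, then ATP luminescence read.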

[8] = p53 small molecule agonists, cell-based qHTS assay: qHTS cell viability counter screen (AID 1963581); also: nearly all actives have a fitted effect of over 45% in size
How it was run: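 ATP content measured by luminescence in HCT-116 p53RE-bla cells treated 16 h at 37 C, same wells as the reporter screen.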

[9] = target: Muscarinic acetylcholine receptor M1 (Homo sapiens) (UniProt P11229); assay: Cholinergic receptor muscarinic 1 (CHRM1) small molecule antagonists, cell-based qHTS assay (AID 1963588); also: nearly all actives have a fitted effect of over 40% in size
Chain of Muscarinic acetylcholine receptor M1 (Homo sapiens) (P11229 whole entry, looked up): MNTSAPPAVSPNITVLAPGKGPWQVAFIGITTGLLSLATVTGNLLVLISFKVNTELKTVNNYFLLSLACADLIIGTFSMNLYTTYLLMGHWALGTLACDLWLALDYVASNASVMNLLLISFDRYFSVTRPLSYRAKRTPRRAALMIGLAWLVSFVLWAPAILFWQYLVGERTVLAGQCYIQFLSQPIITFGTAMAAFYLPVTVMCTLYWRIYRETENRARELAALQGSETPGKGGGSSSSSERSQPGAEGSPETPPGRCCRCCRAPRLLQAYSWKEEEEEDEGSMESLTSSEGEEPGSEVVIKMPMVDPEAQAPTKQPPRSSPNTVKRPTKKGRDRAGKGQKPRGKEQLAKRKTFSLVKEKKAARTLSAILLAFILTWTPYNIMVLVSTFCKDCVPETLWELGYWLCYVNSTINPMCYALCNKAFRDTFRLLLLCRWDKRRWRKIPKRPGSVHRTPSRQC
How it was run: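 Compounds were tested at 15 concentrations in three independent runs. Dye-loaded CHRM1-CHO cells were exposed 5 min at room temperature before stimulation by acetylcholine added at 50nM. Intracellular calcium was read kinetically on FDSS for 3 min.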

[10] = target: Muscarinic acetylcholine receptor M1 (Homo sapiens) (UniProt P11229); assay: Cholinergic receptor muscarinic 1 (CHRM1) small molecule agonists, cell-based qHTS assay (AID 1963589); also: nearly all actives have a fitted effect of over 35% in size
How it was run: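 Homogeneous fluorescence calcium flux, agonist mode. Human M1-expressing CHO cells; compound dosed at 15 concentrations, three independent runs; signal sampled every 1 sec.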

[11] = cAMP Responsive Elements (CRE) small molecule agonists, cell-based qHTS assay (AID 1963590)
How it was run: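 HEK 293T cells stably bearing CRE-bla were plated at 2,000 cells per well and rested 18 h. Compounds, positive controls or DMSO were added for 3 h at 37 C. LiveBLAzer B/G substrate was then loaded for 2 h at room temperature.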

[12] = cAMP Responsive Elements (CRE) small molecule antagonists, cell-based qHTS assay (AID 1963591; active = well fitted inhibition curve with a large enough effect in the signal ratio in the repeat runs, not every such curve was filed as active; the % refers to the signal ratio)
How it was run: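 First, CRE-bla HEK293T cells settled 18 h at 37 C. Next, compound and 0.25 uM final NKH477 were applied for 3 h. Last, LiveBLAzer B/G substrate was loaded for 2 h at room temperature.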

[13] = target: Beta-2 adrenergic receptor (Homo sapiens) (UniProt P07550); assay: Adrenergic beta2 receptor (ADRB2) small molecule antagonists, cell-based qHTS assay (AID 1963592); also: nearly all actives have a fitted effect of over 50% in size; also: potency is read from the fitted curve at half-maximal effect; as to activity change, negative = inhibition: series mostly up to about 92 µM
Chain of Beta-2 adrenergic receptor (Homo sapiens) (P07550 whole entry, looked up): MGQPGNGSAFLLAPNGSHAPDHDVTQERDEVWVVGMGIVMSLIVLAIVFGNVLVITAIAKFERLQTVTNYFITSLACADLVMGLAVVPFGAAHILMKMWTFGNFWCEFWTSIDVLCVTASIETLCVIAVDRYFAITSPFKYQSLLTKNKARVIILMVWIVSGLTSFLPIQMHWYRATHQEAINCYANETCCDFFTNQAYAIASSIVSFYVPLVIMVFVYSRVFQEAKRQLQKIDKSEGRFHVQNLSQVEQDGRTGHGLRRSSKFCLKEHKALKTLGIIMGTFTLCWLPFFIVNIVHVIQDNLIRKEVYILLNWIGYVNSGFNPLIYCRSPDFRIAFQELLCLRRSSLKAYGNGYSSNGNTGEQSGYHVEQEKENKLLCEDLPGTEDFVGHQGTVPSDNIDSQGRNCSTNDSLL
How it was run: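 Assay format: CHO-ADRB2 cells, 18-20hr seeding at 37C/5% CO2, then compound plus 1nM isoproterenol agonist mix for 0.5hr RT. Homogeneous time-resolved fluorescence cAMP detection after 1hr, expressed as 665/615 nm ratio.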

[14] = target: D(2) dopamine receptor (Homo sapiens) (UniProt P14416); assay: Dopamine D2 receptor (DRD2) small molecule agonists, cell-based qHTS assay (AID 1963594); also: nearly all actives have a fitted effect of over 35% in size
Chain of D(2) dopamine receptor (Homo sapiens) (P14416 whole entry, looked up): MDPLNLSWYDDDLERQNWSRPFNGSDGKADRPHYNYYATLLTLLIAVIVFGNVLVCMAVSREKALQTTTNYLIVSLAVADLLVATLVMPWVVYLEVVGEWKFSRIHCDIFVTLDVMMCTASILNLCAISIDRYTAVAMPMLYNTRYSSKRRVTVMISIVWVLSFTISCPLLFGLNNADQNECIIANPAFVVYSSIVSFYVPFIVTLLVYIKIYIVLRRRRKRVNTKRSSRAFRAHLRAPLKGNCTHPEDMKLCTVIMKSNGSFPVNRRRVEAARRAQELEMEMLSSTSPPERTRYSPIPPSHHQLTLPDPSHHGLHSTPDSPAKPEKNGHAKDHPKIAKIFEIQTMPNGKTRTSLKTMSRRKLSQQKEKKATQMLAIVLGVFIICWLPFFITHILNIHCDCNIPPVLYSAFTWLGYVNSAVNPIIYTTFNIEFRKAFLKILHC
How it was run: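 HEK293 cells stably expressing DRD2 were cultured 24 h at 37 C, then given Ro20-1724 (0.1 mM final) and compounds for 10 min at room temperature. NKH477 (200nM) was then added for 30 min. cAMP was read by HTRF.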

[15] = target: D(2) dopamine receptor (Homo sapiens) (UniProt P14416); assay: Dopamine D2 receptor (DRD2) small molecule antagonists, cell-based qHTS assay (AID 1963595; active = well fitted inhibition curve with a large enough effect in the signal ratio in the repeat runs, with a control signal flat; the % refers to the signal ratio)
How it was run: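 HEK293 cells stably expressing DRD2, preincubated with 0.1 mM Ro20-1724 and compounds 10 min, were stimulated with 200 nM NKH477 plus 12 nM quinpirole for 30 min at room temperature; cAMP measured by HTRF (665/620 nm).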

[16] = target: 5-hydroxytryptamine receptor 2A (Homo sapiens) (UniProt P28223); assay: 5-hydroxytryptamine receptor 2A (HTR2A) small molecule agonists, cell-based qHTS assay (AID 1963587); also: nearly all actives have a fitted effect of over 30% in size
Chain of 5-hydroxytryptamine receptor 2A (Homo sapiens) (P28223 whole entry, looked up): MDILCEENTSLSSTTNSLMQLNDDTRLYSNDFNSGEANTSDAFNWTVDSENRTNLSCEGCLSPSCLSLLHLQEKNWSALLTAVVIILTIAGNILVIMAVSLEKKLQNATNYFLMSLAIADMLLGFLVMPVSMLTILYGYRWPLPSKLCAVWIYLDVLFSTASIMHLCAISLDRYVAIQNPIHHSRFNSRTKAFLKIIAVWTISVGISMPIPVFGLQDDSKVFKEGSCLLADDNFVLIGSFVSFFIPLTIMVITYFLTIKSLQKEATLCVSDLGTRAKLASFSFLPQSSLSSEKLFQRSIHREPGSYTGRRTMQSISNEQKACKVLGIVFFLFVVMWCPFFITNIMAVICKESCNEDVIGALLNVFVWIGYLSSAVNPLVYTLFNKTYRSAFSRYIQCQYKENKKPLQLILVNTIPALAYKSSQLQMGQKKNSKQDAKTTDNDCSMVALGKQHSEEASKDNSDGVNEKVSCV
How it was run: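 HTR2A-CHO cells, plated 18 h at 37 C/5% CO2, dye-loaded 1 h at 37 C; compounds in DMSO added by pin tool (agonist mode). Intracellular calcium flux read as kinetic fluorescence on FDSS over 2 min at 1 s intervals.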

[17] = target: Beta-2 adrenergic receptor (Homo sapiens) (UniProt P07550); assay: Adrenergic beta2 receptor (ADRB2) small molecule agonists, cell-based qHTS assay (AID 1963593);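 also: CHO cells stably overexpressing human ADRB2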
How it was run: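 CHO cells stably over-expressing ADRB2 were plated overnight at 37C, then dosed with compounds plus a stimulation mix containing 100uM IBMX and 25uM Ro-20-1724 for 0.5hr at room temperature. cAMP was measured by HTRF competition, 1hr.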

[18] = target: 5-hydroxytryptamine receptor 2A (Homo sapiens) (UniProt P28223); assay: 5-hydroxytryptamine receptor 2A (HTR2A) small molecule antagonists, cell-based qHTS assay (AID 1963586); also: nearly all actives have a fitted effect of over 45% in size
How it was run: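 CHO cells stably expressing human HTR2A were plated for 18 h at 37 C, then loaded with calcium dye for 1 h. Compounds were preincubated 5 min at room temperature before DOI (4 nM solution) was added. Kinetic fluorescence was read for 3 min.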
% is scaled to controls: 0 for no effect and ±100 for the full control effect.

COc1ccc(OC)c(CC(C)N)c1 (stereo not given)
inactive: Potency [1] | Potency [2] | Potency [3] | Potency [4] | Potency [5] | Potency [6] | Potency [7] | Potency [8] | Potency [9] | Potency [10] | Potency [11] | Potency [12] | Potency [14] | Potency [15]
active: Potency [13] 65.6 µM

CN(C)CCN(C)C
inactive: Potency [1] | Potency [2] | Potency [3] | Potency [4] | Potency [5] | Potency [6] | Potency [7] | Potency [8] | Potency [16] | Potency [9] | Potency [10] | Potency [11] | Potency [12] | Potency [13] | Potency [17] | Potency [14] | Potency [15]

O=C(CBr)c1ccccc1
active: Potency [2] 69 µM
inactive: Potency [1] | Potency [3] | Potency [4] | Potency [5] | Potency [6] | Potency [7] | Potency [8] | Potency [18] | Potency [9] | Potency [10] | Potency [11] | Potency [12] | Potency [13] | Potency [14] | Potency [15]

CC(C)(N)Cc1ccc(Cl)cc1
inactive: Potency [1] | Potency [2] | Potency [3] | Potency [4] | Potency [5] | Potency [6] | Potency [7] | Potency [8] | Potency [18] | Potency [9] | Potency [11] | Potency [12] | Potency [13] | Potency [17] | Potency [14] | Potency [15]

c1ccc(Nc2ccc(Nc3ccccc3)cc2)cc1
inactive: Potency [1] | Potency [3] | Potency [4] | Potency [5] | Potency [6] | Potency [7] | Potency [8] | Potency [11] | Potency [12] | Potency [13] | Potency [15]
active: Potency [2] 27.2 µM

CCC1(c2cccc(O)c2)CCCCN(C)C1 (stereo not given)
inactive: Potency [1] | Potency [2] | Potency [3] | Potency [4] | Potency [5] | Potency [6] | Potency [7] | Potency [8] | Potency [16] | Potency [10] | Potency [11] | Potency [12] | Potency [13] | Potency [17] | Potency [14] | Potency [15]

CCOP(=S)(OCC)SCSc1ccc(Cl)cc1
inactive: Potency [1] | Potency [2] | Potency [3] | Potency [4] | Potency [5] | Potency [6] | Potency [7] | Potency [8] | Potency [18] | Potency [16] | Potency [10] | Potency [11] | Potency [13] | Potency [17] | Potency [14] | Potency [15]

CSC(C)(C)/C=N/O
inactive: Potency [1] | Potency [2] | Potency [3] | Potency [4] | Potency [5] | Potency [6] | Potency [7] | Potency [8] | Potency [16] | Potency [9] | Potency [10] | Potency [11] | Potency [12] | Potency [13]

CCNc1nc(NC(C)C(C)C)nc(SC)n1 (stereo not given)
inactive: Potency [1] | Potency [2] | Potency [3] | Potency [4] | Potency [5] | Potency [6] | Potency [7] | Potency [8] | Potency [18] | Potency [11] | Potency [12] | Potency [13] | Potency [14] | Potency [15]

NCC(CC(=O)O)c1ccc(Cl)cc1 (stereo not given)
inactive: activity change, negative = cytotoxicity [1] 20.7% [at 0.349 µM] | activity, positive = activation [2] 2.43% [at 0.349 µM] | activity change [3] -1.11% [at 0.217 µM, hits give high values] | activation [4] -1.08% [at 0.29 µM] | activation [5] 0.685% [at 0.217 µM] | activity change, negative = cytotoxicity [6] -3.85% [at 0.249 µM] | activity change, negative = cytotoxicity [7] 5.91% [at 0.249 µM] | activity change, negative = cytotoxicity [8] -8.51% [at 0.249 µM] | activation [11] -1.8% [at 0.349 µM] | activity change, negative = inhibition [12] -4.66% [at 0.349 µM] | activity change, negative = inhibition [13] 2.66% [at 0.349 µM] | activation [17] 10.6% [at 0.349 µM] | activation [14] 0.37% [at 0.349 µM] | activity change, negative = inhibition [15] 1.84% [at 0.348 µM]
